Only some compounds are listed: those with a hit (about 3.1% of all), similar ones and a draw of the others.
S16 F2sN tox = toxic to S16 Pmp22-F2sN Schwann cells. AID 1508642. 0.48% of 43,000 active. Potency, µM (doses to about 57.5 µM), actives largely listed as cytotoxic. S16 Pmp22-F2sN Schwann cells viability, CellTiter-Glo, 24 h; also: nearly all actives have a fitted effect of over 65% in size
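S16 Pmp22-F2sN Schwann cells (500-1,000/well) in phenol-red-free DMEM with 10% FBS received 23 nL compound by pin tool for 24 h at 37 °C. Viability was then read as CellTiter-Glo luminescence after 15 min at room temperature.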
p53null 39C kill = kills p53 null cells at the nonpermissive temperature; H1299 p53-null (neo) cells, 39C, ATPlite viability, 24 h; Potency, µM (doses to about 46.1 µM), hits mostly cytotoxic; 0.97% of 55,000 active; AID 904; also: nearly all actives have a fitted effect of over 50% in size
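ATP-luminescence viability readout (ATPlite, 20 min RT) after 24 hr compound treatment at 39C of H1299-neo or H1299-p53A138V cells; titration up to 46 uM; normalized to DMSO and 100 uM tamoxifen; Hill-fit AC50.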
pS6 MEF inh = mTORC1 pathway inhibition measured by phospho-rpS6; Tsc2-/- p53-/- MEF, phospho-rpS6 immunofluorescence/PI, 24 h; Potency, µM (doses to about 38.3 µM), usual class: inhibitors; 0.78% of 44,000 active; AID 493208; also: nearly all actives have a fitted effect of over 50% in size
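Readout is phospho-S6 Alexa 488 signal normalized to PI per well, reported as % active cells with thresholds set from rapamycin (7.5 nM) and DMSO controls. Cells: Tsc2-/-, p53-/- MEFs, 24 hrs compound at 37 C; PI cell number serves as viability.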
SKOV3 invasion = inhibitors of ovarian cancer cell adhesion and invasion in omental model | SKOV3ip1-GFP adhesion/invasion on 3D omental model, fluorescence | Potency, µM (titrated, usually from 45.8 µM), hits mostly inhibitors | 0.1% of 46,000 active | AID 1963576; also: nearly all actives have a fitted effect of over 65% in size
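Primary human omental fibroblast/mesothelial 3D culture pre-formed 48 h. SKOV3ip1-GFP cells added with compounds (0.36-46 umol/L), incubated 2 h RT/16 h 37 C, fixed; GFP cells quantified at 488/509 nm.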
PMP22 txn prim = PMP22 gene transcription modulation; 2% of 43,000 active; Potency, µM (highest dose often 57.5 µM), hits mostly inhibitors; AID 1508649; S16 Pmp22-F2sN Schwann cells, FLuc/NLuc coincidence luminescence, 24 h; active = clear falling dose curves in both reporters; inconclusive = both reporters move, but less clearly or upward; inactive = either reporter flat; the % is the NLuc reporter signal
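qHTS, 1536-well. Cells seeded, compounds added by pin tool, 24 h 37C. Nano-Glo reagent 1 (lysis/FLuc), 10 min RT, read; Stop&Glo, 10 min RT, read NLuc.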
p53null 32C tox = kills p53 null cells at the permissive temperature; H1299-neo p53 null cells, ATP luminescence, 24 h, 32C; 0.62% of 55,000 active; AID 903; Potency, µM (highest dose often 46.1 µM), hits mostly cytotoxic; also: nearly all actives have a fitted effect of over 55% in size
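Cells lacking p53 (H1299-neo) are plated at 600 per well and allowed to settle overnight at 37C. Test compounds (up to 46 uM) are added and held 24 hours at 32C, then ATP is quantified by luminescence.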
NLuc saturating = inhibits NanoLuc at saturating substrate, PMP22 counter-screen. Secreted NLuc enzyme (filtered S16 cell medium), Nano-Glo luminescence. AID 1508638. Potency, µM (titrated, usually from 57.5 µM), most hits filed as inhibitors. shares compounds with PMP22 txn prim. 4% of 690 active
NLuc Km ctr = NanoLuc inhibition at Km substrate, PMP22 artifact check | shares compounds with PMP22 txn prim | secreted NLuc enzyme, coelenterazine luminescence, Km conditions | Potency, µM (top dose mostly 57.5 µM), usual class: inhibitors | 5% of 690 active
FLuc ctr PMP22 = counter-screen for PMP22 expression modulators: firefly luciferase inhibition; shares compounds with PMP22 txn prim; purified P. pyralis FLuc, luminescence, 10 min; Potency, µM (series often up to 57.5 µM), most hits filed as inhibitors; 690 tested, under 10 active; AID 1508640
Target sequence (P08659 whole entry, looked up): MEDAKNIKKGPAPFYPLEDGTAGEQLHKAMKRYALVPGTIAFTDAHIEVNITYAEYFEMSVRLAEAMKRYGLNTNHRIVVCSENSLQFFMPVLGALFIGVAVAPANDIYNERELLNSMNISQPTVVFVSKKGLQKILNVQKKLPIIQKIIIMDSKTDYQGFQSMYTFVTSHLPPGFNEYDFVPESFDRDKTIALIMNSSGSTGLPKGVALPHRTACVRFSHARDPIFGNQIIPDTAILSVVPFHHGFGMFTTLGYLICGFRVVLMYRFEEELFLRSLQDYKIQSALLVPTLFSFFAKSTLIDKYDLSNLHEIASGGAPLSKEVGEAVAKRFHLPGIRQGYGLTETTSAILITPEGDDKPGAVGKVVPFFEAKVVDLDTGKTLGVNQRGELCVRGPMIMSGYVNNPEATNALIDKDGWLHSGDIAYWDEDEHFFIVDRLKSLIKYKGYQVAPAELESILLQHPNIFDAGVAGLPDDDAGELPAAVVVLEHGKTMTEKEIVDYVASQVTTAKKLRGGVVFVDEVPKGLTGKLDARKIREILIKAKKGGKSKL
S16 viab conf = confirmation of cytotoxicity in S16 Pmp22-F2sN Schwann cells (luciferase reporters placed in the Pmp22 gene) | AID 1508641 | 7% of 690 active | S16 Schwann cells viability, CellTiter-Glo ATP luminescence, 24 h | shares compounds with PMP22 txn prim | Potency, µM (series often up to 57.5 µM), most hits filed as cytotoxic
PMP22 txn cnf = PMP22 transcription modulation, confirmatory | shares compounds with PMP22 txn prim | S16 Schwann cells Pmp22-F2sN, dual luciferase, 24 h | Potency, µM (series often up to 57.5 µM), hits mostly inhibitors | 22% of 690 active | AID 1508646; active = clear falling dose curves in both reporters; inconclusive = both reporters move, but less clearly or upward; inactive = either reporter flat; the % is the FLuc reporter signal
Of the large screens only hits and unclear results are named; the others gave an inactive call (follow-up assays come after a bar, where shown). Unless noted, calls follow the shape of the dose curve; as a rule, active = well fitted curve in the direction sought with a large enough effect; inconclusive = small, poorly fitted or top-dose-only effect, or another doubt; inactive = no such curve, though single readings can be large; an effect the other way counts as inactive or inconclusive.

CC(C)(C)OC(=O)CN(Cc1ccc(Cl)cc1)Cc1ccc([N+](=O)[O-])s1	none (no result: S16 F2sN tox, p53null 39C kill, pS6 MEF inh, PMP22 txn prim, p53null 32C tox)
COc1ccccc1N1CCN(c2ncc3c(n2)CCN(Cc2ccccc2F)C3)CC1	none
O=C(NCc1ccc(Cl)cc1)C(=O)Nc1cccc(Br)c1	PMP22 txn prim 16µM | NLuc saturating inactive | NLuc Km ctr inactive | FLuc ctr PMP22 inactive | S16 viab conf inconclusive | PMP22 txn cnf inconclusive
COc1ccc(-n2c(=O)c3c(c4cc(OC)ccc4n3C)n(CCC(C)C)c2=O)cc1	PMP22 txn prim 2.1µM | NLuc saturating inactive | NLuc Km ctr inactive | FLuc ctr PMP22 inactive | S16 viab conf inactive | PMP22 txn cnf inactive
COc1cc(Nc2nc3ccccc3nc2NS(=O)(=O)c2ccc(NC(=O)c3ccc(C)c(OC)c3)cc2)cc(OC)c1	none (no result: S16 F2sN tox, p53null 39C kill, pS6 MEF inh, PMP22 txn prim, p53null 32C tox)
O=C(NCCc1ccccc1Cl)C1CCN(c2nc3ccccc3nc2C(F)(F)F)CC1	S16 F2sN tox inconclusive, PMP22 txn prim 9.5µM | NLuc saturating inactive | NLuc Km ctr inactive | FLuc ctr PMP22 inactive | S16 viab conf inactive | PMP22 txn cnf inactive
COc1ccc(-n2c(SCc3nc(-c4ccc(Cl)cc4)no3)nnc2-c2ccncc2)cc1	S16 F2sN tox inconclusive, PMP22 txn prim inconclusive
COc1ccc2nc(NC(=O)c3nc(S(=O)(=O)Cc4ccc(C)cc4)ncc3Cl)sc2c1	S16 F2sN tox 28µM, p53null 39C kill inconclusive, pS6 MEF inh inconclusive, SKOV3 invasion inconclusive, PMP22 txn prim 7.3µM | NLuc saturating inactive | NLuc Km ctr inactive | FLuc ctr PMP22 inactive | S16 viab conf inactive | PMP22 txn cnf inactive
CCc1ccc(CNC(=O)CSc2c3c(nc4ccc(Cl)cc24)CCCC3)cc1	PMP22 txn prim 6.2µM | NLuc saturating inactive | NLuc Km ctr inconclusive | FLuc ctr PMP22 inactive | S16 viab conf inactive | PMP22 txn cnf inconclusive
Cc1ccc(-n2ncc3c(NC(C)c4ccccc4)ncnc32)cc1 (centres undefined)	p53null 32C tox inconclusive
CC(C)[C@H](O)C(=O)N[C@@H](C)C(=O)N[C@@H]1C(=O)N(C)CCc2ccccc21	none (no result: S16 F2sN tox, p53null 39C kill, pS6 MEF inh, PMP22 txn prim, p53null 32C tox)
CC(C)OCCCNC(=O)CSc1c2c(nc3ccc(Cl)cc13)CCCC2	S16 F2sN tox inconclusive, SKOV3 invasion inconclusive, PMP22 txn prim 12µM | NLuc saturating inactive | NLuc Km ctr inactive | FLuc ctr PMP22 inactive | S16 viab conf inconclusive | PMP22 txn cnf 19µM
Cc1ccccc1NC(=O)c1ccc(F)c(S(=O)(=O)N(C)C2CCCCC2)c1	PMP22 txn prim 5.01µM | NLuc saturating inactive | NLuc Km ctr inconclusive | FLuc ctr PMP22 inactive | S16 viab conf inactive | PMP22 txn cnf inactive
CC(=O)N1c2c(cc(Br)cc2S(=O)(=O)Nc2ccc(OC(F)(F)F)cc2)CC1C (centres undefined)	pS6 MEF inh inconclusive, PMP22 txn prim 16µM | NLuc saturating 22µM | NLuc Km ctr 1.5µM | FLuc ctr PMP22 inactive | S16 viab conf inactive | PMP22 txn cnf inactive
Cc1cccc(N(C)S(=O)(=O)c2ccc(-c3cc(C)no3)s2)c1	p53null 39C kill inconclusive, PMP22 txn prim 7.6µM | NLuc saturating inconclusive | NLuc Km ctr inconclusive | FLuc ctr PMP22 inactive | S16 viab conf inactive | PMP22 txn cnf inconclusive
CCc1ccc(-n2c(SCc3cccc(F)c3)nc3[nH]ncc3c2=O)cc1	S16 F2sN tox inconclusive, PMP22 txn prim 15.8µM | NLuc saturating inactive | NLuc Km ctr inconclusive | FLuc ctr PMP22 inactive | S16 viab conf inconclusive | PMP22 txn cnf inconclusive
CCOc1ccc(C(=O)Nc2ccc3nc(SCc4ccccc4)sc3c2)cc1	PMP22 txn prim 8.9µM | NLuc saturating inactive | NLuc Km ctr inactive | FLuc ctr PMP22 inactive | S16 viab conf inconclusive | PMP22 txn cnf 18µM
CCc1ccccc1NC(=O)Cn1c(=O)n(Cc2ccco2)c(=O)c2sc3ccccc3c21	PMP22 txn prim inconclusive
O=c1c2c3c(sc2n(Cc2ccccc2F)c(=O)n1-c1ccc(Cl)cc1)CCCC3	PMP22 txn prim 10µM | NLuc saturating inactive | NLuc Km ctr inactive | FLuc ctr PMP22 inactive | S16 viab conf inactive | PMP22 txn cnf inconclusive
CCc1ccc(CNc2ncc(-c3cccc(OC)c3)n2C)cc1	S16 F2sN tox inconclusive, pS6 MEF inh 13µM, SKOV3 invasion 5.6µM, PMP22 txn prim inconclusive | NLuc saturating inactive | NLuc Km ctr inactive | FLuc ctr PMP22 inactive | S16 viab conf inconclusive | PMP22 txn cnf inconclusive
Cc1cccn2c(=O)c3cc(C#N)c(=O)n(-c4nnc(SCc5ccc(F)cc5)s4)c3nc12	S16 F2sN tox inconclusive, PMP22 txn prim 10µM | NLuc saturating inactive | NLuc Km ctr inactive | FLuc ctr PMP22 inactive | S16 viab conf inactive | PMP22 txn cnf inactive
COCCNc1nc2c(S(=O)(=O)c3ccc(C)c(C)c3)nnn2c2ccc(Cl)cc12	none
COc1c(Cl)cc(Cl)cc1/C=C(\C#N)c1nc2ccccc2[nH]1	S16 F2sN tox inconclusive, PMP22 txn prim 11.3µM | NLuc saturating inconclusive | NLuc Km ctr inconclusive | FLuc ctr PMP22 inactive | S16 viab conf inactive | PMP22 txn cnf inconclusive
CC(=O)SC[C@@H](C)C(=O)N1CCC[C@H]1C(=O)N[C@@H](Cc1ccccc1)C(=O)O	none (no result: S16 F2sN tox, p53null 39C kill, pS6 MEF inh, PMP22 txn prim, p53null 32C tox)
